# Screening results deposited in PubChem by The Scripps Research Institute Molecular Screening Center.
# An excerpt weighted towards active compounds, which were near 2.9% of everything screened.
# KLK7 zymogen act – proKLK7 (human) activation, primary screen. P49862. purified proKLK7, EDANS-DABCYL substrate fluorescence; 100% is mature enzyme control, 0% vehicle. activation, % at 7 µM. hit rate 0.9% among 370,000;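 active means activation above the mean of all tested compounds plus 3 SD, computed per campaign excluding outliers beyond control limits, cut at about 13% in these data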
# PLC-beta3 inh – blocks human PLC-beta3 enzyme activity. Q01970. Purified PLC-beta3, fluorogenic substrate, fluorescence. inhibition, % at 12.2 µM. hit rate 0.18% among 370,000; in the data active means inhibition above about 11%;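 further: 0% = median of compound wells on plate and 100% = full blocker control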
# ADAM17 inh – inhibitors of human ADAM17; inhibition, % at 6.95 µM; recombinant ADAM17, EDANS/DABCYL FRET peptide cleavage; hit rate 0.83% among 370,000;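 active means inhibition above the mean of compounds lying between control limits plus 3 SD, set per campaign, cut at about 8.5% in these data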;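 further: 0% = DMSO-only wells as the low control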
# Target sequence (P78536 215-824 limits assumed): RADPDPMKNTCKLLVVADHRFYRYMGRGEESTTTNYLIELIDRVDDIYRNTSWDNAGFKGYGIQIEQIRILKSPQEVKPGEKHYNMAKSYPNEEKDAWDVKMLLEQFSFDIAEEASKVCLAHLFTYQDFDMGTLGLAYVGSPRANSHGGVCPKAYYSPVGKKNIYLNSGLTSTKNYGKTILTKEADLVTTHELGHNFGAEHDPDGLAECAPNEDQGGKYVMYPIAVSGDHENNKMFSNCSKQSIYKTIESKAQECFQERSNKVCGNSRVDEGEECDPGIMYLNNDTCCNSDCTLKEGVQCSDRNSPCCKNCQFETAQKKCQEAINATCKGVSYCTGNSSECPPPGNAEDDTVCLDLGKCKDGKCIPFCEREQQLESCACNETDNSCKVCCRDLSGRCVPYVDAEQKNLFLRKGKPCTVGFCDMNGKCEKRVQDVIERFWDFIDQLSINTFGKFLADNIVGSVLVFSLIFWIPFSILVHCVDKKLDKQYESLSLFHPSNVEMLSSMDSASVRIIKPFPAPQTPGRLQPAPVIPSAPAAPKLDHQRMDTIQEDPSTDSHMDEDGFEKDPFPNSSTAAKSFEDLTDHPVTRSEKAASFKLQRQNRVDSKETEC
# PLCg1 inh – PLC-gamma1 (human) inhibition, primary screen; AID 720700; purified PLC-gamma1, fluorogenic substrate, fluorescence; P19174; inhibition, % at 12.2 µM; hit rate 0.84% among 370,000; in the data active means inhibition above about 9.5%
# ADAM10 inh – inhibits human ADAM10; O14672; recombinant ADAM10, EDANS/DABCYL FRET peptide cleavage, 3 h; inhibition, % at 7 µM; hit rate 0.62% among 370,000; AID 720582;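 active means inhibition above a per-campaign cutoff equal to the mean of compounds falling between control-based bounds plus 3 SD, cut at about 20% in these data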;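 further: 0% = DMSO wells while the 100% control is not disclosed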
# KLK7 act conf – confirmation of human kallikrein-7 zymogen activators; purified proKLK7, EDANS-DABCYL substrate fluorescence; scaled: vehicle 0, mature enzyme 100; hit rate 68% among 3,200; activation, % at 7 µM; shares compounds with KLK7 zymogen act; AID 686949;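 active means activation, as change over the incubation, above the mean of all tested compounds plus 3 SD, cut at about 13% in these data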
# EDANS-DABCYL int – counter-screen for kallikrein-7 activators: EDANS-DABCYL optical interference; activation, % at 7 µM; EDANS-DABCYL substrate fluorescence interference, no enzyme, 4 h; solvent 0%, active enzyme control 100%; hit rate 80% among 3,200; shares compounds with KLK7 zymogen act; AID 686952;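 active means activation above the all-compound mean plus 3 SD, ignoring values outside control-based bounds, cut at about 4.8% in these data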;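 further: value is the 4 h activation minus the activation read at time zero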
# K7 EDANS ctr – EDANS fluorescence interference in dose response, no enzyme | shares compounds with KLK7 zymogen act | EDANS-DABCYL peptide fluorescence interference | EC50, µM | hit rate 20% among 250;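 active means compounds that raise the fluorescence signal in this interference counterscreen, with EC50 at or below 10 µM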;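 further: intact quenched peptide substrate alone read at 355 nm excitation and 520 nm emission; signal is fluorescence gain from T0 to T4 after four hours at room temperature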
# Active calls of the source: *; i = inactive; . = not tested or not shown.
SMILES,KLK7 zymogen act,PLC-beta3 inh,ADAM17 inh,PLCg1 inh,ADAM10 inh,KLK7 act conf,EDANS-DABCYL int,others
CC(=O)Nc1ccc2nc(NC(=O)c3cccs3)sc2c1,1,-106,-3,-76,-8,.,.,
O=S1(=O)c2ccc(N3CC[C@@H](O)C3)cc2OCCCN1C1CC1,0,0,-1,-1,2,.,.,
CC1(C)C=C2C(N(CC3CC3)C(=N)N2C(=O)OCc2ccccc2)n2c(=O)n(-c3ccccc3)c(=O)n21 (stereo not drawn),.,-22,-5,-15,-20,.,.,
Cc1ccc(CSc2nccc(-c3c(C)nc4ccccn34)n2)cc1,-26,-27,-10,-24,-24,.,.,
CCN1CCN(c2nc3c(C)cccn3c(=O)c2/C=C(\C#N)C(=O)NCCOC)CC1,30*,-252,-159,-170,i,20*,21*,
CCC1OC23CCCCC2C(C#N)(C(=N)O3)C1(C#N)C#N (stereo not drawn),14*,-343,-411,-294,i,68*,62*,
COC(=O)[C@H]1C[C@]2(C/C=C(\C)CCC=C(C)C)c3ccccc3N[C@H]2N1,.,-1,0,0,6,.,.,
COc1ccc(C(=O)NCCNC(C)=O)cc1S(=O)(=O)NCc1ccc(Cl)cc1,-1,0,-3,-3,7,.,.,
Cc1cc(C)c2nc(NNC(=O)c3cc(-c4cccs4)nc4ccccc34)sc2c1,13*,-94,-67,-72,-297,10,12*,
CCCCn1nc(C(=O)Oc2ccc3c(C)cc(=O)oc3c2)c2ccccc2c1=O,45*,i,i,i,i,64*,69*,
c1cc(-c2ccc(CN3CCOCC3)cc2)n2ccnc2c1,24*,-420,-416,-312,i,21*,22*,
CCOC(=O)CC[C@@]1(C(=O)OCC)C[C@@H](CC(=O)NCCc2ccccc2OC)C(=O)N2CCCC=C21,0,-1,1,2,-13,.,.,
CC(=O)c1cc2c(s1)-c1cc(F)ccc1OC2,71*,i,-355,i,i,69*,74*,
CC1(C(=O)NS(=O)(=O)c2ccc(C#N)cc2)CCN1C(=O)CC1CC1 (stereo not drawn),0,1,-1,3,-2,.,.,
CCNS(=O)(=O)c1ccc2nc(NC(=O)/C=C/c3cc(OC)c(OC)c(OC)c3)sc2c1,3,i,-61,i,-190,.,.,
Cc1ccc(-c2cc(C(=O)NCC3(N(C)C)CCCCC3)c3ccccc3n2)o1,72*,i,-211,i,i,21*,46*,
CC(C)OC(=O)Cn1nnc(-c2ccccc2)n1,1,2,-5,-1,8,.,.,
Nc1ccc(-c2nc3ccc(C(=O)O)cc3s2)cc1,79*,i,i,i,i,75*,76*,
CC(=O)Nc1ccc(-c2nc3ccc(NC(C)=O)cc3o2)cc1,33*,i,-350,-362,i,26*,16*,K7 EDANS ctr=>69
COc1cccc(N2CCN(C(=O)c3cc4c(s3)-c3ccccc3OC4)CC2)c1,24*,-156,-75,-124,-253,4,21*,
Cc1ccc(S(=O)(=O)Nc2ccc(C(=O)NCCCn3ccnc3)cc2)cc1[N+](=O)[O-],1,-5,-1,3,-8,.,.,
CCCc1cc2c(O)ccc(O)c2c(=O)o1,36*,-248,-186,-211,i,256*,268*,
O=C(NN1CCOCC1)c1cc(-c2cccs2)nc2ccccc12,37*,i,i,i,i,33*,36*,
OC1CCCN(Cc2c3ccccc3cc3ccccc23)C1 (stereo not drawn),15*,-131,-188,-134,i,-2,-2,
N#Cc1sc2nc(N3CCCCC3)c3c(c2c1N)CCCC3,0,-84,-15,-67,-43,.,.,
SMILES,KLK7 zymogen act,PLC-beta3 inh,ADAM17 inh,PLCg1 inh,ADAM10 inh,KLK7 act conf,EDANS-DABCYL int,others
C[C@H]1CCCN1c1cccc2c1S(=O)(=O)N1CC[C@@H](C1)O2,0,1,-4,-2,-1,.,.,
COc1ccc(OC)c(C=Nc2ccccc2-c2nc3ccccc3[nH]2)c1,31*,i,i,i,i,-142,-118,
C=C(C)COc1cc2oc(=O)c(CC(=O)N3C[C@H]4C[C@@H](C3)c3cccc(=O)n3C4)c(C)c2cc1Cl,16*,-244,-402,-191,i,24*,25*,
COc1ccccc1Oc1coc2c(CN(C)C)c(O)ccc2c1=O,62*,i,i,i,i,63*,69*,
N#Cc1ccc2c(c1)nc1ccccn12,21*,-440,i,-307,i,27*,23*,K7 EDANS ctr=>70
Cc1ccccc1NC(=O)CN1CCN(c2nc(-c3ccccc3)cs2)CC1,1,3,4,0,6,.,.,
COC(=O)CNC(=O)COC(=O)c1cc(Cl)cc(Cl)c1N,15*,i,i,-481,i,53*,40*,K7 EDANS ctr=>69
Cc1cc(=O)oc2cc3c(cc12)OCCO3,8,-192,-220,-169,i,.,.,
CCN1C(=O)N[C@H]2C[C@H](C(=O)N3CCCC3)[C@H](C)[C@H](c3ccccc3)C[C@H]21,0,0,-2,-3,-7,.,.,
CCc1cc2c(CN3CCN(CCO)CC3)cc(=O)oc2cc1O,49*,i,i,i,i,57*,67*,
Cc1ccc2c(c1)c1c(n2CC(O)Cn2ccnc2C)C(=O)CCC1 (stereo not drawn),17*,-377,-74,-346,-234,9,15*,
O=C(O)c1ccc2nc(-c3ccccc3)sc2c1,0,-2,-2,0,-6,.,.,
O=C(Nc1nc2c(s1)CN(Cc1ccccc1)CC2)c1cccc(S(=O)(=O)N2CCc3ccccc32)c1,640*,-157,-44,-169,-179,21*,18*,
O=C(Nc1cc(Cl)ccc1-n1cncn1)c1ccc(F)c(S(=O)(=O)N2CCOCC2)c1,0,-8,-5,2,-2,.,.,
CCOC(=O)c1c(C)oc2ccc(NS(=O)(=O)c3ccc4c5c(cccc35)C(=O)N4)cc12,3,-70,-5,-47,-11,.,.,
COc1ccc([N+](=O)[O-])cc1NCC(=O)Nc1cc(S(=O)(=O)N2CCCCC2)ccc1C,-1,-3,-10,1,-10,.,.,
CCCOC(=O)c1c(-c2ccccc2)nc(CC)c(C(=O)SCC)c1CCC,0,3,-6,2,-3,.,.,
Cc1cccc2c(C(=O)O)c3cccc(C)c3nc12,28*,-348,-349,-246,i,49*,42*,K7 EDANS ctr=>69
